# Laboratory results taken from PubChem BioAssay.
# The source made the active and inactive calls.
# Tests used:
# Albumin (Bos taurus) = Albumin (Bos taurus) (UniProt P02769); assay: compounds binding labelled BSA control protein – biochemical, small-molecule microarray, Alexa647 label, 635/667 nm fluorescence, artefact control for SMM control protein annotation, profiling panel (AID 1118); conditions: BSA-A647 binding, fluorescence 635 nm, higher = more signal;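 further: score merges 667 nm emission intensity and signal-to-noise per printed compound spot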
# Sequence of Albumin (Bos taurus) (P02769 whole entry, looked up): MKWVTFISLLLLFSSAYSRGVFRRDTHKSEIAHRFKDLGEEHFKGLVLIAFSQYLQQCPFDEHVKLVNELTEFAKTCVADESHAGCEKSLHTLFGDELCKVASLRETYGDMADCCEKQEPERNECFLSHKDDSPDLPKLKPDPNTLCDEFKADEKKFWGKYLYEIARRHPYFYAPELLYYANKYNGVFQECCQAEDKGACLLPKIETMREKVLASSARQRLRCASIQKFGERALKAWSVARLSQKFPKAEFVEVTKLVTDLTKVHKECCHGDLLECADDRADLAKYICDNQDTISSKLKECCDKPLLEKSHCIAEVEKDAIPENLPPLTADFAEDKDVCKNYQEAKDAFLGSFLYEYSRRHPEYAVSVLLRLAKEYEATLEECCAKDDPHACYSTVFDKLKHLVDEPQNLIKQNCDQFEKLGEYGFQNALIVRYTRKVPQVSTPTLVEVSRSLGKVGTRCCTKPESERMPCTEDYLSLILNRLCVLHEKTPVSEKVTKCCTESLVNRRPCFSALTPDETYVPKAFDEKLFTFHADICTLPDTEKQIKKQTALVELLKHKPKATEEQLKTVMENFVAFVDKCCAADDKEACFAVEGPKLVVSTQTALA
# [1] = probe aXIP binding to arrayed compounds – biochemical, NeuroSMM set, 635/667 nm fluorescence, primary screen (AID 1119); conditions: small-molecule microarray, higher = more signal, called active from +8 up or from −8 down;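 further: probe is the protein aXip251-270 applied at 1 µg/mL to compound-printed slides; binding of probe to printed compounds measured as 667 nm fluorescence plus signal to noise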
# [2] = probe aNOTCH3 binding on compound microarray – biochemical, small-molecule microarray, 635/667 nm fluorescence, primary screen (AID 1120); conditions: higher = more signal;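 further: probe is a biotin-tagged antibody raised against NOTCH3 rather than NOTCH3 protein; score merges spot fluorescence near 667 nm with spot signal to noise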
# [3] = probe aNOTCH2 binding on compound microarray – biochemical, small-molecule microarray, 635/667 nm fluorescence, primary screen (AID 1121); conditions: higher = more signal;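 further: score merges feature fluorescence read at 667 nm with its signal to noise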
# [4] = biological target: Carbonic anhydrase 2 (Homo sapiens) (UniProt P00918); assay: compounds binding carbonic anhydrase 2 – biochemical, small-molecule microarray, Alexa647-labelled CAII, profiling panel (AID 1122); conditions: CAII-A647 binding fluorescence, higher = more signal
# [5] = COS7 lysate on small-molecule microarray, probe aHis, 635 nm (AID 1123); conditions: COS7 cell lysate, fluorescence, higher = more signal;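 further: z-score combines 667nm fluorescence intensity with signal-to-noise per printed compound spot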
# [6] = probe aLAP1 signal on lysate-treated microarray – cell lysate, small-molecule microarray, COS7 lysate, primary screen (AID 1124); conditions: probe aLAP1, fluorescence, higher = more signal;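 further: lysate comes from COS7 cells expressing LAP1 and is applied at 0.3 µg/mL; score merges spot fluorescence near 667 nm with signal-to-noise over triplicate slides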
# Sam68 (KHDRBS1) = assay: compounds binding KHDRBS1 protein – biochemical, small-molecule microarray, 635 nm fluorescence, primary screen (AID 1125); conditions: higher = more signal;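 further: score merges 667 nm channel intensity with signal to noise over triplicate slides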
# [7] = tested on: Chordin-like protein 2 (CHRDL2); assay: compounds binding chordin-like 2 – biochemical, small-molecule microarray, 635 nm fluorescence, primary screen (AID 1126); conditions: fluorescence 635 nm, higher = more signal;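 further: printed compound slides probed with Chrdl2 protein at 4 µg/mL for 1 h at 4 C; score merges 667 nm emission intensity with signal to noise over three replicate slides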
# [8] = biological target: Concanavalin-A (Canavalia ensiformis) (UniProt P02866); assay: compounds binding concanavalin A lectin – biochemical, small-molecule microarray, Alexa647 label, 635 nm, artefact control for SMM control protein annotation, primary screen (AID 1127); conditions: ConA-A647 binding fluorescence, higher = more signal;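 further: z combines 667 nm emission intensity with signal-to-noise across three replicate slides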
# Sequence of Concanavalin-A (Canavalia ensiformis) (P02866 whole entry, looked up): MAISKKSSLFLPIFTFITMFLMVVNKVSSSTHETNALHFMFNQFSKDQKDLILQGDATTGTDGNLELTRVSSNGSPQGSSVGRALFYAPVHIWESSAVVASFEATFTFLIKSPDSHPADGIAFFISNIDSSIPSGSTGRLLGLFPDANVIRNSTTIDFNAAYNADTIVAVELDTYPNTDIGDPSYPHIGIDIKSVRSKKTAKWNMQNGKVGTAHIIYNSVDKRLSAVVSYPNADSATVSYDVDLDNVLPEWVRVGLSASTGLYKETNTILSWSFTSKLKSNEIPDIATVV
# [9] = compounds binding Alexa647 anti-His antibody – biochemical, small-molecule microarray, 635 nm fluorescence, artefact control for SMM control protein annotation, primary screen (AID 1128); conditions: higher = more signal;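 further: score merges feature fluorescence with signal-to-noise for each printed compound spot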
# [10] = tested on: Human papillomavirus type 1a E7 protein (residues 1-88); assay: HPV1a E7 small-molecule binders, primary screen, biochemical, small-molecule microarray, residues 1-88, 635 nm (AID 1129); conditions: small-molecule microarray binding, fluorescence 635 nm; higher = more signal
# [11] = biological target: Focal adhesion kinase 1 (Homo sapiens) (UniProt Q05397); assay: PTK2 protein binding on printed compound slides – biochemical, small-molecule microarray, 635/667 nm fluorescence, BSA, DTT, primary screen (AID 1130); conditions: 635 nm fluorescence, higher = more signal;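 further: composite of spot emission at 667 nm and signal to noise over triplicate slides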
# Sequence of Focal adhesion kinase 1 (Homo sapiens) (Q05397 whole entry, looked up): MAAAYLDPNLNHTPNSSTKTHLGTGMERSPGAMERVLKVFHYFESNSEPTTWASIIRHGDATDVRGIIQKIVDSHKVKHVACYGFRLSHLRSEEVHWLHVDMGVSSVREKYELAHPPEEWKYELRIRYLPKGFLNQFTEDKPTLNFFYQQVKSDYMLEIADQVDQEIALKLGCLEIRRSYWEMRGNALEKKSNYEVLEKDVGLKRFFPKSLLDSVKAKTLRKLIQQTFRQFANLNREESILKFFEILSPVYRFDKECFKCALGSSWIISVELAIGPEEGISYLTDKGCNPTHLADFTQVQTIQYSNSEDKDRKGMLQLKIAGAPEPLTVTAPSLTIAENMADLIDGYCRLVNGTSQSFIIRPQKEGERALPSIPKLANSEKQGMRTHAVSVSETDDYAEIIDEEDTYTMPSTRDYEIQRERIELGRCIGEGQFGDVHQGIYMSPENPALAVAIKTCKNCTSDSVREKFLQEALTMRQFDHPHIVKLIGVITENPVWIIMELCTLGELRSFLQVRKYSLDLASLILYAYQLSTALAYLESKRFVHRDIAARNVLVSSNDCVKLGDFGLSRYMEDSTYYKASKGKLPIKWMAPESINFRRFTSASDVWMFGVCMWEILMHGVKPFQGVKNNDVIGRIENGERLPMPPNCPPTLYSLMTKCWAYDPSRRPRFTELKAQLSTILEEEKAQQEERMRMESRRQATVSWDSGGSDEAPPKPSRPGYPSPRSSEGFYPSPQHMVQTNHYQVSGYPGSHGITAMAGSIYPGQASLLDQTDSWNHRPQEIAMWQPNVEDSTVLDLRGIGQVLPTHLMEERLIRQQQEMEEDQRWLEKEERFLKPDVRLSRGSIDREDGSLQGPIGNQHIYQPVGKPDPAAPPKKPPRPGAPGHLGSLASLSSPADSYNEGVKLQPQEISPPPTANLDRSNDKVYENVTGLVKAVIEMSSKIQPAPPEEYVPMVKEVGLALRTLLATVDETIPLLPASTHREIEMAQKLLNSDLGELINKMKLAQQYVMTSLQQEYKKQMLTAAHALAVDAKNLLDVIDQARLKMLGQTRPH
# [12] = tested on: Fibrinogen (Alexa647-labelled); assay: Alexa647-fibrinogen binding to printed small molecules – biochemical, small-molecule microarray, 635/667 nm fluorescence, artefact control for SMM control-protein annotation, profiling panel (AID 1131); conditions: fibrinogen-A647 binding fluorescence, higher = more signal;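 further: z-score merges 667 nm fluorescence with per-spot signal-to-noise over triplicate slides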
# [13] = biological target: Follistatin (Homo sapiens) (UniProt P19883); assay: FST protein binding to printed compounds – biochemical, small-molecule microarray, 635/667 nm fluorescence, primary screen (AID 1132); conditions: 635 nm fluorescence, higher = more signal
# Sequence of Follistatin (Homo sapiens) (P19883 whole entry, looked up): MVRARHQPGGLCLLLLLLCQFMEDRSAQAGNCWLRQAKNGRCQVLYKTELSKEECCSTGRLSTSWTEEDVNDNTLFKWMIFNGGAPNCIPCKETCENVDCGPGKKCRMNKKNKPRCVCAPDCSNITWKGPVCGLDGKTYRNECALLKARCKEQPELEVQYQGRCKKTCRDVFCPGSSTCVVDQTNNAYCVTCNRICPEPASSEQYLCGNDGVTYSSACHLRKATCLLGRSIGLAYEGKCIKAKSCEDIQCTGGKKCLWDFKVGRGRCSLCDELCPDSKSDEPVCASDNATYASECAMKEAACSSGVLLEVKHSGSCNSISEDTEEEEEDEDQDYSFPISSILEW
# [14] = biological target: Fibroblast growth factor 2 (Homo sapiens) (UniProt P09038); assay: basic fibroblast growth factor binding to printed compounds – biochemical, small-molecule microarray, 635/667 nm fluorescence, primary screen (AID 1133); conditions: FGF2, fluorescence 635/667, higher = more signal
# Sequence of Fibroblast growth factor 2 (Homo sapiens) (P09038 whole entry, looked up): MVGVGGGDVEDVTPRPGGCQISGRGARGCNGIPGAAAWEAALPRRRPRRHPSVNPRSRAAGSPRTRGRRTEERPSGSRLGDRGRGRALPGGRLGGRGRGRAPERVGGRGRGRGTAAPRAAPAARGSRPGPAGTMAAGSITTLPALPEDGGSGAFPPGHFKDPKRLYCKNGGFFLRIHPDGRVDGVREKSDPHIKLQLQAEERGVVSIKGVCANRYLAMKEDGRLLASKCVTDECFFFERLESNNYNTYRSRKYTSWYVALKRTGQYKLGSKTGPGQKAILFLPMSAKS
# [15] = JC-1 mitochondrial potential readout, lung cancer cells – cell-based, A549, JC-1 fluorescence, basal, 24 h, 100 nL, profiling panel (AID 1138); conditions: higher = more signal;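 further: A549 lung adenocarcinoma cells under basal conditions with no added stimulus; test concentration not given here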
# Lefty1 = Lefty1 protein binding to printed compounds – biochemical, small-molecule microarray, 635/667 nm fluorescence, primary screen (AID 1139); conditions: fluorescence 635/667, higher = more signal
# [16] = tested on: wheat germ agglutinin (Triticum aestivum), Alexa647-labelled; assay: Alexa647-WGA lectin binding to printed small molecules – biochemical, small-molecule microarray, 635/667 nm fluorescence, artefact control for SMM control-protein annotation, profiling panel (AID 1140); conditions: WGA-A647 binding, 635 nm fluorescence, higher = more signal;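 further: score merges 667 nm feature emission with signal to noise over triplicate slides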
# [17] = biological target: Luciferin 4-monooxygenase (Photinus pyralis) (UniProt P08659); assay: inhibition of purified Photinus pyralis luciferase – biochemical, luminescence, purified enzyme, 2006 set, primary screen (AID 1141); conditions: purified firefly luciferase, SteadyGlo luminescence, 30 min; higher = more signal, called active from +8 up or from −8 down;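 further: cell-free assay with purified firefly luciferase at 100 ng per well in PBS; test concentration not given here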
# Sequence of Luciferin 4-monooxygenase (Photinus pyralis) (P08659 whole entry, looked up): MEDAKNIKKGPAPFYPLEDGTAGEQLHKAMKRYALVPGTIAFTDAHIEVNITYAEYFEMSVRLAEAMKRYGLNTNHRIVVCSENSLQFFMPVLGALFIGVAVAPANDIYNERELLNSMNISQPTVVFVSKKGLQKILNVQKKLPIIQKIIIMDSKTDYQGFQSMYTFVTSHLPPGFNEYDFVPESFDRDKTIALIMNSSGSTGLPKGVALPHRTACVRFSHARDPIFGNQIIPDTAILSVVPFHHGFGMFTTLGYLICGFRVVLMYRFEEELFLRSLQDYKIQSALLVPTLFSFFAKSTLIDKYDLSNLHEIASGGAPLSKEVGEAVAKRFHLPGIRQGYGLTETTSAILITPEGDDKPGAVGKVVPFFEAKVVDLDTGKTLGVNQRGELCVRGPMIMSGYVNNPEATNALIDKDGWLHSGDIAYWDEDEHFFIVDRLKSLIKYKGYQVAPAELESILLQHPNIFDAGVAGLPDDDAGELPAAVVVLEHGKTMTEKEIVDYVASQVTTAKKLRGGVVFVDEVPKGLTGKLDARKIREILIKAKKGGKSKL
SMILES,composite z-score (Albumin (Bos taurus)),composite Z-score [1],composite z-score [2],composite z-score [3],composite z-score [4],composite z-score [5],composite z-score [6],composite z-score (Sam68 (KHDRBS1)),composite z-score [7],composite z-score [8],composite z-score [9],composite z-score [10],composite z-score [11],composite z-score [12],composite z-score [13],composite z-score [14],z-score [15],composite z-score (Lefty1),composite z-score [16],z-score [17]
CCCCC(CC)C(O)C1C=CC2C(=O)N(C)C(=O)C2N1Nc1ccccc1 (stereo not given),0.928,0.576 (inactive),0.0934,-0.0804,0.655,1.99,0.245,1.31,-0.113,0.586,1.51,1.21,0.592,0.852,0.22,-0.364,0.665,-0.118,0.795,0.546 (inactive)
CC(C)[Si](C#CCCCC#N)(O[C@H](c1ccccc1)c1cn(Cc2ccccc2)nn1)C(C)C,0.728,-0.535 (inactive),0.123,-0.174,0.249,0.691,0.272,1.16,0.568,0.536,1.01,0.694,-0.359,0.534,0.793,0.725,0.408,0.809,0.235,-0.254 (inactive)
CC(C)[Si](C#C[Si](C(C)C)(C(C)C)C(C)C)(O[C@H](c1ccccc1)c1cn(Cc2ccccc2)nn1)C(C)C,-0.0062,-0.058 (inactive),0.143,-0.146,0.237,-0.366,-0.0307,1.02,0.511,0.135,0.259,0.733,0.23,0.436,0.532,0.2,0.238,0.635,0.212,0.87 (inactive)
Cc1ccc(F)cc1S(=O)(=O)N[C@@H]1CCN(Cc2ccc(Br)cc2)C1,0.694,-0.388 (inactive),0.122,-0.0424,0.276,-0.593,-0.386,-0.811,0.743,-0.862,-0.325,-0.464,-0.408,0.79,0.639,0.677,1.47,0.983,0.124,-0.457 (inactive)
CC1CC/C=C\[C@H]2OC34C=CCN(c5ccc6ccccc6c5)C(=O)[C@H]3N(CCCO)C(=O)[C@@H]4C2C(=O)O1 (stereo not given in full),-0.132,1.18 (inactive),-0.276,-0.16,0.574,-0.515,-0.701,-0.335,-1.77,-0.71,1.08,-0.453,-0.633,-0.794,-0.82,-1.86,-0.148,-1.12,-0.985,-0.212 (inactive)
CC(C)NC(=O)[C@@]1(c2ccc([N+](=O)[O-])cc2)CC(=O)N(C2CCCCC2)[C@@H]1c1ccc(CO)cc1,0.807,-0.107 (inactive),0.325,-0.245,0.729,2.17,0.94,1.26,-0.0413,1.02,2.4,1.17,0.959,0.729,1.28,0.584,0.438,1.29,0.965,1.46 (inactive)
